Source: the supplement of paper PMC11219838
Unmarked numbers belong to inactive results.

How the values were obtained:
Conditions in all cases: 60 µM; 5 days; temperature: 20 °C
Meloidogyne hapla J2 = assay: proportion of mobile M. hapla J2 relative to DMSO control (fraction of DMSO control); higher = more viable, less nematicidal, active = 0.7 or less
Method in brief: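 About 25 M. hapla J2 were added per 96-well well in distilled water, and compound was pinned to 60 µM final (0.6% v/v DMSO). Sealed plates were shaken at 200 rpm for 5 days at 20 °C, then 2 µL 1 M NaOH was added before microscopic mobility scoring. Mobility was divided by the mean of eight DMSO wells on the same plate, and two biological replicates were averaged.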

[1] = system: Caenorhabditis elegans dauer (daf-2(e1370)); assay: proportion of mobile C. elegans dauer larvae relative to DMSO control (fraction of DMSO control); higher = more viable, less nematicidal, active = 0.63 or less; extreme values may be limits of the assay
Method in brief: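 Compound was added by pinning to 60 µM final, giving 0.6% v/v DMSO, in 96-well plates containing about 20 C. elegans dauers per well in liquid NGM. These dauers came from synchronized larvae held on MYOB plates with E. coli OP50 for 48 h at 25 °C. Plates were sealed and shaken at 200 rpm at 20 °C for 5 days. Under a dissection microscope, the proportion of mobile worms was scored relative to DMSO wells, and two biological replicates were averaged.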

Ditylenchus dipsaci = assay: proportion of mobile D. dipsaci (mixed stage) relative to DMSO control (fraction of DMSO control); higher = more viable, less nematicidal, active = 0.86 or less; extreme values may be limits of the assay
Method in brief: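 D. dipsaci were grown on pea plants in Gamborg B-5 agar and extracted through a filter funnel into water, and about 20 worms were added per 96-well well in distilled water. Compound was pinned to 60 µM final (0.6% v/v DMSO), and sealed plates were shaken at 200 rpm for 5 days at 20 °C. After 2 µL 1 M NaOH was added, mobile worms were scored microscopically. Mobility was expressed relative to DMSO controls and averaged over two biological replicates.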

COc1ccc(-c2nnc(SCC(=O)Nc3ccc(Br)cc3C)o2)cc1
proportion of mobile M. hapla J2 (Meloidogyne hapla J2): 0.929
proportion of mobile C. elegans dauer larvae [1]: 1
proportion of mobile D. dipsaci (Ditylenchus dipsaci): 0.667 (active)

CCOc1nc(C)ccc1-c1noc(-c2cccc(C)c2)n1
proportion of mobile M. hapla J2 (Meloidogyne hapla J2): 0.847
proportion of mobile C. elegans dauer larvae [1]: 1
proportion of mobile D. dipsaci (Ditylenchus dipsaci): 1

COc1ccccc1NC(=O)c1ccccc1-c1nc(-c2ccc(Cl)cc2)no1
proportion of mobile M. hapla J2 (Meloidogyne hapla J2): 0.78
proportion of mobile C. elegans dauer larvae [1]: 1
proportion of mobile D. dipsaci (Ditylenchus dipsaci): 1

CNC(=O)c1ccccc1-c1nc(-c2ccc(Cl)cc2)no1
proportion of mobile M. hapla J2 (Meloidogyne hapla J2): 0.985
proportion of mobile C. elegans dauer larvae [1]: 1
proportion of mobile D. dipsaci (Ditylenchus dipsaci): 1

O=C(CSc1nnc(-c2cc3ccccc3o2)o1)NC1CC1
proportion of mobile M. hapla J2 (Meloidogyne hapla J2): 0.928
proportion of mobile C. elegans dauer larvae [1]: 1
proportion of mobile D. dipsaci (Ditylenchus dipsaci): 1

Cc1ccc(OCc2nc(-c3ccccc3Cl)no2)c(C)c1
proportion of mobile M. hapla J2 (Meloidogyne hapla J2): 1
proportion of mobile C. elegans dauer larvae [1]: 1
proportion of mobile D. dipsaci (Ditylenchus dipsaci): 1

COc1ccc(CCC(=O)Nc2ccc(-c3noc(-c4ccccc4C)n3)cc2)cc1
proportion of mobile M. hapla J2 (Meloidogyne hapla J2): 0.791
proportion of mobile C. elegans dauer larvae [1]: 1
proportion of mobile D. dipsaci (Ditylenchus dipsaci): 1

CC1CCN(C(=O)CSc2nnc(-c3cccc(Cl)c3)o2)CC1
proportion of mobile M. hapla J2 (Meloidogyne hapla J2): 1.02
proportion of mobile C. elegans dauer larvae [1]: 1
proportion of mobile D. dipsaci (Ditylenchus dipsaci): 1

COc1ccccc1CC(=O)Nc1ccc(-c2noc(-c3ccccc3C)n2)cc1
proportion of mobile M. hapla J2 (Meloidogyne hapla J2): 0.743
proportion of mobile C. elegans dauer larvae [1]: 1
proportion of mobile D. dipsaci (Ditylenchus dipsaci): 1

c1ccc(COc2cccc(-c3nc(-c4cccnc4)no3)c2)cc1
proportion of mobile M. hapla J2 (Meloidogyne hapla J2): 0.854
proportion of mobile C. elegans dauer larvae [1]: 1
proportion of mobile D. dipsaci (Ditylenchus dipsaci): 1

Cc1ccc(SCc2nc(-c3ccccc3)no2)cc1
proportion of mobile M. hapla J2 (Meloidogyne hapla J2): 1.14
proportion of mobile C. elegans dauer larvae [1]: 1
proportion of mobile D. dipsaci (Ditylenchus dipsaci): 1

COc1ccc(-c2noc(-c3cc(C)ccc3C)n2)cc1
proportion of mobile M. hapla J2 (Meloidogyne hapla J2): 0.916
proportion of mobile C. elegans dauer larvae [1]: 1
proportion of mobile D. dipsaci (Ditylenchus dipsaci): 1

Brc1ccc(-c2nc(-c3cccnc3)no2)cc1
proportion of mobile M. hapla J2 (Meloidogyne hapla J2): 0.984
proportion of mobile C. elegans dauer larvae [1]: 0.552 (active)
proportion of mobile D. dipsaci (Ditylenchus dipsaci): 1

Cc1cc(C)c(NC(=O)CSc2nnc(-c3ccc(Br)cc3)o2)c(C)c1
proportion of mobile M. hapla J2 (Meloidogyne hapla J2): 1
proportion of mobile C. elegans dauer larvae [1]: 1
proportion of mobile D. dipsaci (Ditylenchus dipsaci): 1

O=C(CSc1nnc(-c2ccc(Cl)cc2Cl)o1)c1ccc2c(c1)OCCO2
proportion of mobile M. hapla J2 (Meloidogyne hapla J2): 0.719
proportion of mobile C. elegans dauer larvae [1]: 1
proportion of mobile D. dipsaci (Ditylenchus dipsaci): 1

COc1ccc(OC(C)c2nc(-c3ccccn3)no2)cc1 (stereo not drawn)
proportion of mobile M. hapla J2 (Meloidogyne hapla J2): 1.03
proportion of mobile C. elegans dauer larvae [1]: 1
proportion of mobile D. dipsaci (Ditylenchus dipsaci): 1

CCc1ccc(C(=O)Nc2ccccc2-c2nc(-c3cccnc3)no2)cc1
proportion of mobile M. hapla J2 (Meloidogyne hapla J2): 1.03
proportion of mobile C. elegans dauer larvae [1]: 1
proportion of mobile D. dipsaci (Ditylenchus dipsaci): 1

Cc1c(C)n(C(=O)CSc2nnc(-c3ccccc3)o2)c2ccccc12
proportion of mobile M. hapla J2 (Meloidogyne hapla J2): 0.982
proportion of mobile C. elegans dauer larvae [1]: 1
proportion of mobile D. dipsaci (Ditylenchus dipsaci): 1

Cc1ccc(-c2nnc(SCc3ccccc3)o2)cc1
proportion of mobile M. hapla J2 (Meloidogyne hapla J2): 0.256 (active)
proportion of mobile C. elegans dauer larvae [1]: 0.371 (active)
proportion of mobile D. dipsaci (Ditylenchus dipsaci): 0.889

Cc1cc(OCc2nc(-c3ccccn3)no2)c(C)cc1Br
proportion of mobile M. hapla J2 (Meloidogyne hapla J2): 0.711
proportion of mobile C. elegans dauer larvae [1]: 1
proportion of mobile D. dipsaci (Ditylenchus dipsaci): 1

COc1ccc(NC(=O)CSc2nnc(-c3ccccc3)o2)cc1
proportion of mobile M. hapla J2 (Meloidogyne hapla J2): 0.907
proportion of mobile C. elegans dauer larvae [1]: 1
proportion of mobile D. dipsaci (Ditylenchus dipsaci): 1

CC(C)(Oc1ccc(Cl)cc1)c1nc(-c2ccncc2)no1
proportion of mobile M. hapla J2 (Meloidogyne hapla J2): 0.91
proportion of mobile C. elegans dauer larvae [1]: 1
proportion of mobile D. dipsaci (Ditylenchus dipsaci): 1

Brc1ccc(OCc2nc(-c3cccs3)no2)cc1
proportion of mobile M. hapla J2 (Meloidogyne hapla J2): 0.963
proportion of mobile C. elegans dauer larvae [1]: 1
proportion of mobile D. dipsaci (Ditylenchus dipsaci): 1

Ic1ccc(OCc2nc(-c3ccncc3)no2)cc1
proportion of mobile M. hapla J2 (Meloidogyne hapla J2): 1.01
proportion of mobile C. elegans dauer larvae [1]: 1
proportion of mobile D. dipsaci (Ditylenchus dipsaci): 1

Brc1ccc(-c2nnc(-c3cccs3)o2)o1
proportion of mobile M. hapla J2 (Meloidogyne hapla J2): 1.07
proportion of mobile C. elegans dauer larvae [1]: 0.75
proportion of mobile D. dipsaci (Ditylenchus dipsaci): 0.362 (active)

CCCCc1nc(-c2ccc(-c3ccc(C)cc3)nc2OC)no1
proportion of mobile M. hapla J2 (Meloidogyne hapla J2): 0.843
proportion of mobile C. elegans dauer larvae [1]: 1
proportion of mobile D. dipsaci (Ditylenchus dipsaci): 1

COc1ccc(NC(=O)c2ccccc2-c2nc(-c3ccccc3C)no2)cc1
proportion of mobile M. hapla J2 (Meloidogyne hapla J2): 0.81
proportion of mobile C. elegans dauer larvae [1]: 1
proportion of mobile D. dipsaci (Ditylenchus dipsaci): 1

Cc1ccc(-c2noc(-c3ccccc3OCC(N)=O)n2)cc1
proportion of mobile M. hapla J2 (Meloidogyne hapla J2): 1.04
proportion of mobile C. elegans dauer larvae [1]: 1
proportion of mobile D. dipsaci (Ditylenchus dipsaci): 1

Cc1ccccc1-c1nnc(SCc2ccccc2)o1
proportion of mobile M. hapla J2 (Meloidogyne hapla J2): 0.986
proportion of mobile C. elegans dauer larvae [1]: 1
proportion of mobile D. dipsaci (Ditylenchus dipsaci): 1

CC(C)(C)NC(=O)c1ccccc1-c1nc(-c2ccccc2)no1
proportion of mobile M. hapla J2 (Meloidogyne hapla J2): 0.886
proportion of mobile C. elegans dauer larvae [1]: 1
proportion of mobile D. dipsaci (Ditylenchus dipsaci): 1

CCOc1ccc(-c2noc(-c3ccncc3)n2)cc1OC
proportion of mobile M. hapla J2 (Meloidogyne hapla J2): 1
proportion of mobile C. elegans dauer larvae [1]: 1
proportion of mobile D. dipsaci (Ditylenchus dipsaci): 1

C#CCOc1ccc(-c2nc(-c3ccccc3)no2)cc1
proportion of mobile M. hapla J2 (Meloidogyne hapla J2): 1.06
proportion of mobile C. elegans dauer larvae [1]: 1
proportion of mobile D. dipsaci (Ditylenchus dipsaci): 1

COc1ccc(-c2nnc(SCC(=O)c3ccc4ccccc4c3)o2)cc1
proportion of mobile M. hapla J2 (Meloidogyne hapla J2): 1.03
proportion of mobile C. elegans dauer larvae [1]: 1
proportion of mobile D. dipsaci (Ditylenchus dipsaci): 1

O=C(CSc1nnc(-c2ccccc2)o1)Nc1cccc(C(F)(F)F)c1
proportion of mobile M. hapla J2 (Meloidogyne hapla J2): 1
proportion of mobile C. elegans dauer larvae [1]: 1
proportion of mobile D. dipsaci (Ditylenchus dipsaci): 1

CCOC(=O)c1c(NC(=O)CSc2nnc(-c3ccccc3OCC)o2)sc(C(C)=O)c1C
proportion of mobile M. hapla J2 (Meloidogyne hapla J2): 0.918
proportion of mobile C. elegans dauer larvae [1]: 1
proportion of mobile D. dipsaci (Ditylenchus dipsaci): 1

COc1cccc(-c2noc(COc3ccc(C(C)C)cc3)n2)c1
proportion of mobile M. hapla J2 (Meloidogyne hapla J2): 0.968
proportion of mobile C. elegans dauer larvae [1]: 1
proportion of mobile D. dipsaci (Ditylenchus dipsaci): 1
